A selection: hits, their analogues and other compounds. The true share with any hit is near 1.9%.
INS-1E GSIS act = primary screen for activators of insulin secretion dependent on glucose, INS-1E cells, GLuc reporter luminescence | activation, % at 16.6 µM | actives 0.61% (n = 370,000) | AID 743287 | INS-1E GLuc reporter insulin secretion, 2-3 h;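 active means lowest replicate activation of at least 40%, so every replicate reaches that level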;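 further: 0% = median of neutral control wells and 100% = median of IBMX positive control wells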
Bfl-1 A1 inh = inhibitors of the anti-apoptotic protein A1, read as caspase activation | MEF A1-2A-BIM cells, Caspase-Glo 3/7 luminescence, 3 h; percent of clofoctol response, vehicle zero | caspase activation, % (test concentration not listed) | actives 0.066% (n = 330,000) | AID 2462;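 active means over half of replicate activation scores above 10%, or exactly half above 10 with the replicate mean above 10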
Vif inh = inhibitors of HIV Vif. inhibition, % at 7.49 µM. HEK293T cells, Vif self-association by quenched fluorescence, imaging, 24 h. actives 0.35% (n = 340,000); in the data active means inhibition above about 50%, passing the limit was not always enough
Neddyl block = cullin neddylation inhibition | actives 0.58% (n = 360,000) | TR-FRET cullin neddylation, biochemical | inhibition, % at 25 µM | P61081+Q13564; in the data active means inhibition above about 36%
Target sequence (P61081 whole entry, looked up): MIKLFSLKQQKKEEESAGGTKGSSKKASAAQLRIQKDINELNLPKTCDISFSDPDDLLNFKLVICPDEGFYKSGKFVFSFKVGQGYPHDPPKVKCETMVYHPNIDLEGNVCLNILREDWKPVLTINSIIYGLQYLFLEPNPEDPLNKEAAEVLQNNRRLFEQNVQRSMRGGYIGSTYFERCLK
Target sequence (Q13564 whole entry, looked up): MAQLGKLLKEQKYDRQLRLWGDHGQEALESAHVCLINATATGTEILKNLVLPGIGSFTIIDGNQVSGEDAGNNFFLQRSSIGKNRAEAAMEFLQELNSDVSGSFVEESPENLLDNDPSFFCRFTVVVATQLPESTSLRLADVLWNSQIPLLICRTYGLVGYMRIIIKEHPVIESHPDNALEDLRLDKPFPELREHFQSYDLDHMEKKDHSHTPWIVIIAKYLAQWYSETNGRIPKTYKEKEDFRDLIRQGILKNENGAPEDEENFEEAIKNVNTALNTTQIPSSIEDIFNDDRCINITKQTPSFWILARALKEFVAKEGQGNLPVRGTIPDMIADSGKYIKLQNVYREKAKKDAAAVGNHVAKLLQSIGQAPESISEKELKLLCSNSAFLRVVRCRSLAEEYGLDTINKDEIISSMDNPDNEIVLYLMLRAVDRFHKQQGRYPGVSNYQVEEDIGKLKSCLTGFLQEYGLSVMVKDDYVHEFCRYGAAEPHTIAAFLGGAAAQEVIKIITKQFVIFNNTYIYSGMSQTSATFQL
dFosB act-1 = mouse delta FosB homodimer activation. P13346. purified delta FosB, TAMRA-CDK5 oligo fluorescence polarization; percent of positive-control signal above neutral wells. activation, % at 25 µM. actives 0.99% (n = 340,000). AID 493131;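 active means mean activation above about 17%, with every replicate also reaching it, limit read from the data, passing the limit was not always enough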
dFosB act-2 = enhances mouse delta FosB homodimer binding to DNA. purified delta FosB, TAMRA-CDK5 oligo fluorescence polarization; normalised: neutral wells 0, positive control 100. shares compounds with dFosB act-1. 2,400 tested, under 10 active. activation, % at 24.9 µM;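 active means highest replicate activation at or above 34% and every replicate reaching that threshold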;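 further: higher polarization means more probe DNA bound by delta FosB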
* hit, by the source's call; . = not tested or not shown; ! = not confirmed by another sample.

SMILES	INS-1E GSIS act	Bfl-1 A1 inh	Vif inh	Neddyl block	dFosB act-1	dFosB act-2
O=C1N[C@@H](Cc2ccccc2)COCn2nncc2CC[C@@H]1Cc1ccccc1	-11	.	.	.	.	.
CC(=O)Nc1cccc(NC(=O)Nc2cccc(Cl)c2C)c1	7	1	-9	3	22*	-1
C[C@@H]1CN([C@@H](C)CO)C(=O)c2cccc(NS(=O)(=O)c3cn(C)cn3)c2O[C@H]1CN(C)C(=O)Nc1ccc2c(c1)OCO2	9	.	.	.	.	.
CC1CC(C)CN(S(=O)(=O)c2ccc3c(c2)oc(=O)n3CC(=O)N(C)Cc2ccccc2)C1 (stereo not drawn)	1	0	-7	0	47*	0
Clc1ccc(-c2nnc(NCc3ccccc3)c3ccccc23)cc1	-54	1	-13	-18	18*	6
Cc1ccccc1NC(=O)Nc1ccc2c(c1)C(=O)N(C)[C@@H]1CC[C@H](CC(=O)O)O[C@H]1CO2	-5	.	.	.	.	.
O=C1/C(=C/c2ccc([N+](=O)[O-])cc2)CCc2ccccc21	.	-7	.	.	.	.
CCOc1ccc2nc(C)cc(Nc3ccc4c(c3)OCCO4)c2c1	.	0	-9	-4	44*	4
COc1ccc(C(=O)c2sc3nc(C)cc(-c4cccs4)c3c2N)cc1	-1	.	0	33	-5	.
Nc1cc2c3c(cccc3c1)C(=O)N(CCN1CCCC1)C2=O	-1	1	22	-37	57*	-2
O=C(C1CC1)N1CC2(C1)[C@H](c1ccccc1)[C@H](CO)N2CC1CCCC1	-8	.	.	.	.	.
CO[C@@H]1CN(C)C(=O)c2cc(NC(=O)CC(F)(F)F)ccc2OC[C@@H](C)N(C(=O)C2CCOCC2)C[C@@H]1C	-1	.	.	.	.	.
CC(=O)Nc1ccc(NC(=O)CSc2nnc(-c3ccco3)o2)cc1	0	0	-1	-4	-1	.
C[C@H](CO)N1C[C@H](C)[C@H](CN(C)C(=O)Nc2ccccc2)Oc2c(NC(=O)Nc3ccc(F)cc3)cccc2C1=O	-11	.	.	.	.	.
COCC#Cc1cnc2c(c1)C(=O)N([C@@H](C)CO)C[C@@H](C)[C@H](CN(C)C)O2	16	.	.	.	.	.
COc1ccc(C(=O)Nc2nc3cc(OC)c(OC)cc3c(=O)[nH]2)cc1	.	0	0	13	25*	0
CC/C(=N/Nc1ccc(Cl)cc1)c1cnnc(SC)n1	10	0	-6	-4	1	.
Cc1c(C2=CCN(S(=O)(=O)c3ccc(Br)cc3)CC2)c2ccccc2n1C	-21	1	6	-187	32*	-8
OC[C@H]1[C@@H](c2ccccc2)[C@@H](CNCC2CCC2)N1CC1CC1	7	.	.	.	.	.
CN1c2ccc(C3=CCCCC3)cc2[C@@H]2[C@@H](CCN2C(=O)C2CCCCC2)[C@H]1CO	-12	.	.	.	.	.
COCC(=O)N1[C@H](C#N)[C@@H](c2ccc(-c3cccc(F)c3)cc2)[C@@H]1CO	-7	.	.	.	.	.
COc1ccccc1NC(=O)CSc1nc2n[nH]c(C)c2c(=N)n1-c1ccccc1Cl	-36	0	.	-198	53*	-2
Cc1noc(C)c1NC(=O)Nc1ccc2c(c1)CC(=O)N([C@H](C)CO)C[C@@H](C)[C@H](CN(C)Cc1ccc(Oc3ccccc3)cc1)O2	-5	.	.	.	.	.
COc1cc(OC)cc(-c2c(C#Cc3ccsc3)c3cc(-c4cc(OC)c(OC)c(OC)c4)ccc3n2C)c1	-5	-1	1	.	-4	.
CCc1ccccc1NC(=O)c1nnn(CC(=O)Nc2cccc(C)c2C)c1N	.	-1	10	-35	42*	-8
SMILES	INS-1E GSIS act	Bfl-1 A1 inh	Vif inh	Neddyl block	dFosB act-1	dFosB act-2
O=C(CSc1nnc(-c2n[nH]c3ccccc23)n1-c1ccccc1)Nc1cccc(Cl)c1	0	0	.	-41	25*	8
COC(=O)[C@@H]1[C@@H](CO)[C@@H]2Cn3c(ccc(-c4ccncc4)c3=O)[C@@H]2N1CC1CCCCC1	-8	.	.	.	.	.
C/C(=N\NC(=O)COc1ccccc1[N+](=O)[O-])c1cccc(NC(=O)c2ccncc2)c1	23	1	-5	-38	21*	3
CCCCC(=O)Nc1nnc(S(=O)(=O)N(CC)c2ccccc2)s1	2	0	.	6	18*	-1
COc1ccc(N(CC(=O)N2CCc3ccccc32)S(=O)(=O)c2c(C)n[nH]c2C)cc1	.	0	-1	8	36*	2
CC(=O)Nc1ccc(-n2nnnc2SCC(=O)Nc2cccc(NC(=O)c3ccco3)c2)cc1	10	-1	-5	4	33*	8
O=C(CCc1nc2ccccc2c(=O)[nH]1)NNC(=O)c1ccc(Cl)cc1	2	2	-7	13	2	.
CC(C)COc1ccc(-c2nn(-c3ccccc3)cc2C(=O)Nc2nccs2)cc1	.	-1	-2	-7	39*	1
Cc1ccc(S(=O)(=O)Nc2ccc3c(c2)CC(=O)N([C@H](C)CO)C[C@@H](C)[C@H](CN(C)Cc2ccc(-c4ccccc4)cc2)O3)cc1	-13	0	0	-16	28*	2
O=C(CCNC(=O)Cn1ccc2ccccc2c1=O)NCCc1ccc(Cl)cc1	7	0	6	2	33*	-7
Cc1cc(C)n(CC(=O)NNC(=O)CCCOc2ccc(Cl)cc2C)n1	38	1	-10	7	34*	4
CC1CCN(CC(O)COC2CC(C)CCC2C(C)C)CC1 (stereo not drawn)	-2	0	2	0	-5	.
NCCNc1ccc([N+](=O)[O-])c(Sc2nc3ccccc3[nH]2)c1	5	1	3	-34	25*	0
CCCCC(CC)C(=O)NCCc1ccc(S(N)(=O)=O)cc1 (stereo not drawn)	.	.	-4	-3	1	.
Cc1cccc(NC(=O)Cn2nnc(C(=O)NCc3cccs3)c2N)c1C	5	-1	-3	1	42*	4
O=C(Nc1ccc(OC(=O)c2ccccc2)c(-c2nc3ccccc3s2)c1)c1ccccc1	.	1	-7	-102	18*	6
Cc1noc(C)c1NC(=O)NCC[C@@H]1CC[C@H](NC(=O)c2ccc(F)cc2)[C@@H](CO)O1	15	.	.	.	.	.
Cc1c(C)c2ccc(OCC(=O)Nc3nccs3)cc2oc1=O	-3	-9	-5	35	31*	1
CO[C@H]1CN(C)C(=O)c2cc(NC(C)=O)ccc2OC[C@@H](C)N(C(=O)C2CCOCC2)C[C@H]1C	18	.	.	.	.	.
